Experimental findings from ChEMBL document CHEMBL4513216, “Probing the Open Global Health Chemical Diversity Library for Multistage-Active Starting Points for Next-Generation Antimalarials” (ACS Infect Dis, 2020) are described below.

Screen size: about 65,000 compounds; about 2,100 (3.2%) showed an effect of 50% or more. The median lay at about -52%. The full list was thinned out, with strong results kept by preference.

In this assay the test system is Plasmodium falciparum. Briefly: Screen against P. falciparum Asexual Blood Stage (ABS), at 5uM. Type of assay: functional, Dd2. Particulars: tested at 5 uM.
On to `CN(C)C(CNCc1nc(-c2ccsc2)no1)c1cccc(F)c1` (configuration not stated), for which the INHIBITION is recorded as -31.3%. Turning to `Cc1nnc(N2CC[C@H]3C[C@H](C(=O)N4CCOCC4)O[C@H]3C2)s1`, the INHIBITION is -42.1%. In the case of `Cc1cc(C)n(CC(C)Nc2nc(C)nc3c2CCNC3)n1` (configuration not stated), the INHIBITION is listed as 2.63%. Then `COC(=O)c1ccc(CNC(C)(C)c2ccccc2OC)o1`, with 1.74%; and `O=C(CCc1ccsc1)NC1CCN(c2cccc(F)c2)CC1`, with -55.7%. With `Cc1cc(CN2CCCC2)cc(Oc2ccc3c(c2)CC(CN)O3)c1` (configuration not stated), the INHIBITION is on record as 28.4%. Take `Cc1nc(CCNC2CCN(Cc3ccccc3)C2)sc1C` (configuration not stated): the INHIBITION was found to be 53.5%. In the case of `Cc1ccc(OC2(C(=O)NC(C)Cc3ccsc3)CCNCC2)cc1` (configuration not stated) it was 52.5%; in that of `COc1cc(CNCCn2ccnc2)cc2c1OCO2`, -86.4%. For the compound `CN(C)c1ccnc(N2CCC(NCCOc3ccccc3)CC2)n1`, the INHIBITION turned out to be 61.5%. As to `O=S(=O)(N1CCCC1)N1CC[C@H](c2ccccc2)[C@H]2NCCCC[C@H]21`, the INHIBITION is reported as 48.5%. In the case of `CC(=O)N(C)c1nc(CN2CCCCC2Cn2cncn2)cs1` (configuration not stated), the INHIBITION is -125%.

Take `COCC(=O)N1CCOC2(CCCN(c3cnccn3)C2)C1` (configuration not stated): the INHIBITION was -88.3%. `CC(C)Nc1nc(-c2ccccc2)nc2c1CCN(C(=O)C1CC1)CC2`: the INHIBITION is given as 27.8%.

For `COCC(=O)N1CCCC(c2cc(C(F)F)n3ncnc3n2)C1` (configuration not stated), the INHIBITION is 10.4%. In the case of `Cc1cccc(CN2CCC3(CCN(c4ncccn4)C3)C2=O)c1` (configuration not stated) it was -63.6%; in that of `CCn1cc(CN2CCCC(c3[nH]ncc3-c3ccc(F)cc3)C2)cn1` (configuration not stated), 60.9%; in that of `CC(=O)Nc1nc(C(=O)N2CCCC(n3nc(C)nc3C)C2)cs1` (configuration not stated), -113%. Consider `Cc1nc(CN2CCCC(NCCOc3ccccc3)C2)no1` (configuration not stated), for which the INHIBITION is given as -55.9%.

With `CCSCCC(=O)NC1CCN(C(C)c2ccccc2)CC1` (configuration not stated), the INHIBITION was -58.8%.

Regarding `COCc1nn(C)c2c1CN(Cc1cnn(C)c1)CC2`, the INHIBITION stood at -6.19%. As for `CCC(=O)N1CCCCC1c1nc(O)c2c(n1)CN(C(C)=O)CC2` (configuration not stated), the INHIBITION was -29.8%. In the case of `Cc1cc(-c2cnc(N3CCCC(C)C3)nc2C(C)C)on1` (configuration not stated) it was -127%.

`CC1CCN(CC2(O)CCCN(Cc3cccc(F)c3F)C2=O)CC1` (configuration not stated): the INHIBITION came to -71.6%. In the case of `Cc1cccc(C(C(=O)N(C)Cc2cc(C)no2)N(C)C)c1` (configuration not stated) it was 49.9%; in that of `Cc1cc(NC(=O)CN2CCCC(Cn3nc(C)nc3C)C2)n(C)n1` (configuration not stated), 54.5%; in that of `COC(=O)CNC(=O)c1nc(-c2ccccc2OC)c2cnccn12`, -115%. Regarding `Cn1cc(CN2CCOCC3(CCN(C4CCOCC4)C3)C2)cn1` (configuration not stated), the INHIBITION is -41.5%. Regarding `O=C(c1nn[nH]c1Nc1ccc(Cl)cc1)N1CCCCCC1`, the INHIBITION is on record as 23.3%. As for `Cc1ccc(CN(C)C(=O)CNC(C)(C)c2noc(C(C)(C)C)n2)o1`, the INHIBITION is recorded as -62.5%. As for `Cc1cc(-c2cnc(NC3CCCC3)nc2-c2ccoc2C)on1`, the INHIBITION was -65.8%. `O=C(NC1CCC1)[C@H]1C[C@H]2CN(CC3CC3)C[C@@H]1O2`: the INHIBITION was -98%. Regarding `COc1ccc(-n2cccn2)c(CN2CCC(O)(CO)CC2)c1`, the INHIBITION was found to be -36%. In the case of `Cc1ccc(-c2nn(-c3cccc(F)c3)cc2CN(C)CCO)o1`, the INHIBITION came to 50.5%. For the compound `O=C(c1sccc1C1CC1)N1CCN(Cc2cscn2)CC1`, the INHIBITION is given as -52.2%. In the case of `CC(C)(C)C(=O)N1C[C@H](c2ccsc2)[C@H]2CN(Cc3cccs3)CC[C@H]21`, the INHIBITION was 29.8%. Regarding `c1cnc(N2CC[C@@H]3O[C@@H](COCc4cccnc4)CC[C@@H]32)nc1`, the INHIBITION was -60.3%.

Consider `CN1C(=O)CC(c2ccccc2)C12CCN(CC1CCOCC1)CC2` (configuration not stated), for which the INHIBITION is recorded as 36.1%. Take `O=C1CC[C@H]2CN(Cc3ccc(Cl)s3)CC[C@H]2N1CCc1c[nH]cn1`: the INHIBITION is given as 66.6%. As for `Cc1cc(C(=O)N2CCCC(n3cncn3)C2)no1` (configuration not stated), the INHIBITION was determined as 66.7%. `N#Cc1ccc(CN2CCCC2Cn2cccn2)c(F)c1` (configuration not stated): the INHIBITION is reported as -129%. For `CC(C)N(C)Cc1cn2c(n1)CN(C(=O)Cc1ccccc1)CC2`, the INHIBITION is -63.5%. Consider `c1ccc(CN2CCCC2)c(CNc2cncc3nnnn23)c1`, for which the INHIBITION amounted to 61.4%.

Consider `CCN1CCC2(C1)CN(S(=O)(=O)c1cn(C)cn1)C2`, for which the INHIBITION is listed as -42.2%.

As for `Cc1cnn(CC2CCN(CC(O)COc3ccc(F)cc3)CC2)c1` (configuration not stated), the INHIBITION worked out at -39.2%. As for `OCCN1CCOC2(CCCN(c3cccc(F)c3)C2)C1` (configuration not stated), the INHIBITION was -22.5%. As for `O=C(C1CCCC1)N1CCOC(c2nc(-c3ncccn3)no2)C1` (configuration not stated), the INHIBITION is -66.9%. Take `CC(C)(C)n1ncc2c1CCCC2NCc1ccc2c(c1)CCO2` (configuration not stated): the INHIBITION is listed as -0.776%.

`Cc1[nH]c(=O)[nH]c(=O)c1CN1CCCC(CCc2ccccc2F)C1` (configuration not stated): the INHIBITION is reported as -26.5%. Regarding `CCn1nnc2c1C(COCC(=O)N(C)C)CN(Cc1ccoc1)C2` (configuration not stated), the INHIBITION is -97.7%.

`CN(Cc1noc(C2CC2)n1)C1CCN(Cc2cccc(F)c2F)C1` (configuration not stated): the INHIBITION is given as 26.6%. On to `OC1(CN2CCCC2)COCCN(c2cc(C(F)(F)F)ccn2)C1` (configuration not stated), for which the INHIBITION is given as -53.6%.

In the case of `Cc1nccn1CCCn1cncc1-c1ccc2c(c1)CCC(C)N2C` (configuration not stated), the INHIBITION is 66.4%.

Turning to `COCc1nn(C(C)C)c2c1CCN(Cc1ccc(C)o1)C2`, the INHIBITION is reported as -31%. As for `N#Cc1cccc(CN2CCC3(CC2)CC(c2ccncc2)C(=O)N3)c1` (configuration not stated), the INHIBITION was -29.8%. Turning to `CCOCc1nc2c(c(N(C)Cc3ccsc3)n1)CCNCC2`, the INHIBITION came to 64.4%. In the case of `O=C(NC1CCC1)[C@@H]1C[C@@H]2CCN(Cc3cccs3)C[C@@H]2O1`, the INHIBITION is -168%. In the case of `Fc1cccc(CNCC2OCCc3cn(CC4CCOCC4)nc32)c1` (configuration not stated) it was 17.8%. In the case of `Cc1ccc(CN2CCn3c(CNS(C)(=O)=O)nnc3C2)s1`, the INHIBITION is recorded as -30.1%. In the case of `CC(C#N)CSc1ccccc1NCC(=O)NC(C1CC1)C1CC1` (configuration not stated) it was 56.3%; in that of `Cn1cc(CN2CCc3nc(-c4ccccn4)nc(O)c3C2)cn1`, -3.83%; in that of `Cc1c(CN2CCCC2(C)C(=O)N2CCOCC2)cnn1C` (configuration not stated), -23.9%. `CC(C)(C)NS(=O)(=O)c1ccccc1CNCc1cccc(O)c1`: the INHIBITION came to 56.9%. As to `N#CCCN(C(=O)CN1CCCC1C1CCCCC1)c1ccccc1` (configuration not stated), the INHIBITION is listed as 52.2%.

As for `CN(Cc1cncnc1)[C@@H]1CN(Cc2ccco2)C[C@@H]2CCCO[C@@H]21`, the INHIBITION was found to be -7.65%.

Regarding `O[C@@H]1C[C@H]2CN(CC3CCCCC3)[C@H](Cc3ccccc3)CN2C1`, the INHIBITION is listed as 37.6%. In the case of `O=C(CCCOc1cccc(F)c1)N1CCCC(n2cccn2)C1` (configuration not stated) it was -31.5%.
